These results are taken from PubChem BioAssay.

Each structure is given as a SMILES string. A number with no mark means an inactive call. Inconclusive results are not listed. Activity calls are given as the source filed them. Unless noted, how the calls were made is not given here.

The nature of test [1]: growth inhibition of DIPG glioma cells, dose response, cell-based, SU-DIPG-IV, MIPE4.0, CellTiter-Glo, qHTS (AID 1347063; cut-off not given, nearly all actives have AC50 up to about 30 µM;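 further: compound exposure lasted 48 hours before the viability readout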). Particulars: SU-DIPG-IV viability, CellTiter-Glo ATP luminescence. A general note: In ATP-based viability assays light output follows the ATP content of the culture.
Test [2] in a line: circadian clock period modulators, cell-based, LOPAC library, luminescence reporter (AID 2774).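 Further: values are relative to mean of DMSO wells on each plate.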 To be noted: circadian reporter cells, at 7 µM, actives lie on both sides.
Test [3] has as its system Hepatitis C virus NS3 helicase. Briefly: HCV NS3 helicase inhibitors, primary screen, biochemical, fluorescence polarization, LOPAC1280 library (AID 687035; in the data active means inhibition above about 37%). To be noted: Purified HCV NS3 helicase, Cy5-dT15 ssDNA binding fluorescence polarization; stronger effect = higher value; concentration not given here. Background: In fluorescence polarisation assays a small probe gives low polarisation when free and higher when bound to something large.

Test [4] can be described thus: Cy5 fluorescence quenching or enhancement artefacts, artefact control for HCV NS3 helicase inhibitor project, biochemical, LOPAC1280 (AID 687037). Particulars: Cy5-DNA-NS3h complex fluorescence interference counterscreen. Background: A counterscreen serves to expose hits that act by an unwanted route or on another target.
A short description of test [5]: phospholipid biosynthesis inhibitors in animal cells, primary screen, cell-based, LOPAC library, screen 4 (AID 1347384). Particulars: phospholipid biosynthesis inhibition screen, at 10 µM.
A short description of test [6]: growth inhibition of DIPG glioma cells, dose response, cell-based, JHH-DIPG-1, MIPE4.0, CellTiter-Glo, qHTS (AID 1347062; cut-off not given, nearly all actives have AC50 up to about 27 µM). Particulars: JHH-DIPG-1 viability, CellTiter-Glo ATP luminescence.
A short description of test [7]: growth inhibition of DIPG glioma cells, dose response, cell-based, SU-DIPG-XIII, MIPE4.0, CellTiter-Glo, qHTS (AID 1347061; cut-off not given, nearly all actives have AC50 up to about 37 µM;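 further: cells exposed to compound for 48 hours before readout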). To be noted: SU-DIPG-XIII viability, CellTiter-Glo ATP luminescence.

One may read the AC50 as the midpoint of the concentration-response curve, whichever way the signal moves. Consider `O=c1c(O)c(-c2ccc(O)c(O)c2)oc2cc(O)ccc12`, for which the concentration at half-maximal activity (AC50) in test [1] is 18.7 µM (active).
The inhibition is the drop in the measured response relative to a control, in per cent. In the case of `CN(C)CCN(Cc1cccs1)c1ccccn1`, the period change in test [2] is 0.21 h. The inhibition in test [3] was -1%. For the same compound, the fluorescence ratio (interference) in test [4] was 1. Further, in test [5], the compound was classed as inactive.
`CCC(c1ccc(O)cc1)C(CC)c1ccc(O)cc1` (stereo not drawn): the compound was called inactive in test [6].
Turning to `COc1ccc(-c2cc(=O)c3c(O)cc(O)cc3o2)cc1O`, the half-maximal activity concentration (AC50) in test [7] was 11.8 µM (active).
For the compound `COc1cc2c(cc1OC)[C@@H]1C(=O)c3ccc4c(c3O[C@@H]1CO2)C=CC(C)(C)O4`, the half-maximal activity concentration (AC50) in test [7] is 23.5 µM (active).
As for `Nc1ccc(S(=O)(=O)Nc2ncccn2)cc1`, the compound was called inactive in test [7], in test [6] and in test [1].
Turning to `CC1=C(/C=C/C(C)=C/C=C/C(C)=C/C=C/C=C(C)/C=C/C=C(C)/C=C/C2=C(C)CCCC2(C)C)C(C)(C)CCC1`, the compound was called inactive in test [7] and in test [6].
In the case of `O=C(/C=C/C=C/c1ccc2c(c1)OCO2)N1CCCCC1`, the outcome in test [7], in test [6] and in test [1] was inactive.
`CCn1nc(C(=O)O)c(=O)c2cc3c(cc21)OCO3`: in test [2], the period change was 0.04 h. In addition, the inhibition in test [3] was -4%. Besides, in test [4], the fluorescence ratio (interference) was 1. In addition, the compound was called inactive in test [5].
As for `CCCc1nn(C)c2c(=O)[nH]c(-c3cc(S(=O)(=O)N4CCN(C)CC4)ccc3OCC)nc12`, the result in test [6], in test [1] and in test [5] was inactive.
